# Measured values as given in publication PMC11995724, “Antibiotic target discovery by integrated phenotypic and activity-based profiling of electrophilic fragments” (Cell chemical biology, 2025).
# The campaign covered roughly 3,200 compounds. About 110 (3.4%) showed an effect of 50% or more. Only a selection was taken, and strong results are over-represented in it overall.
# Test system: T1, V. cholerae SAD30
# T1 construct: SAD30
# Parameters: species or system S. aureus MSSA476 (TSB) or V. cholerae SAD30 (LB); 384-well bacterial growth screen at 25 uM, OD600 relative to DMSO control
# Settings: relative growth, OD600, LB; 25 µM; inhibitor
row,SMILES,% of control remaining [%]
1,"O=C(CCl)c1sccc1Cl [10-K11, 2-chloro-1-(3-chlorothiophen-2-yl)ethan-1-one]",0
2,"COc1ccc(C(=O)C(C)Cl)c(OC)c1 (stereo not drawn) [10-J17, 2-chloro-1-(2,4-dimethoxyphenyl)propan-1-one]",98.0323
3,"COc1cc(OC)c(C(=O)CCl)c(OC)c1 [10-L04, 2-chloro-1-(2,4,6-trimethoxyphenyl)ethan-1-one]",98.344
4,"O=C(CCc1ccccc1)NC1CCN(C(=O)CCl)CC1 [5-L08, N-[1-(2-chloroacetyl)piperidin-4-yl]-3-phenylpropanamide]",100.704
5,"CCOC(=O)C(C#N)=Cc1ccc(N2C(=O)C=CC2=O)cc1 [10-N11, ethyl 2-cyano-3-[4-(2,5-dioxo-2,5-dihydro-1H-pyrrol-1-yl)phenyl]prop-2-enoate]",96.6297
6,"CC(Cl)C(=O)c1ccc(F)c(F)c1 (stereo not drawn) [10-A17, 2-chloro-1-(3,4-difluorophenyl)propan-1-one]",103.955
7,"Cc1ccc([N+](=O)[O-])cc1N1C(=O)C=CC1=O [10-O14, 1-(2-methyl-5-nitrophenyl)-2,5-dihydro-1H-pyrrole-2,5-dione]",26.6511
8,"CC(Cl)C(=O)NCc1ccon1 (stereo not shown) [7-I13, 2-chloro-N-[(1,2-oxazol-3-yl)methyl]propanamide]",79.9604
9,"CC(C)NC(=O)C(C#N)=Cc1c(Cl)nc2ccccn12 [9-A11, 3-{2-chloroimidazo[1,2-a]pyridin-3-yl}-2-cyano-N-(propan-2-yl)prop-2-enamide]",91.8423
10,"C=CCNC(=O)C(C#N)=Cc1ccc(C)s1 [9-F05, 2-cyano-3-(5-methylthiophen-2-yl)-N-(prop-2-en-1-yl)prop-2-enamide]",77.8382
11,"CC1(C)C(=O)Nc2ccc(C(=O)CCl)cc21 [10-N21, 5-(2-chloroacetyl)-3,3-dimethyl-2,3-dihydro-1H-indol-2-one]",35.0672
12,"O=C(CCl)NCCc1ccc(Cl)cc1Cl [6-M16, 2-chloro-N-[2-(2,4-dichlorophenyl)ethyl]acetamide]",96.0091
13,"C=CC(=O)NC(=O)NCc1ccccc1 [1-I04, 1-benzyl-3-(prop-2-enoyl)urea]",96.861
14,"C=CC(=O)N[C@H]1CCO[C@@H]1c1ccnn1C(C)C (racemic) [3-K05, rac-N-[(2R,3R)-2-[1-(propan-2-yl)-1H-pyrazol-5-yl]oxolan-3-yl]prop-2-enamide]",98.7943
15,"CC(C)c1ccc(CC(=O)CCl)cc1 [10-I17, 1-chloro-3-[4-(propan-2-yl)phenyl]propan-2-one]",115.644
16,"COc1cc2c(cc1NC(=O)C(C)Cl)oc1ccccc12 (stereo not drawn) [6-G09, 2-chloro-N-{4-methoxy-8-oxatricyclo[7.4.0.0,2,7]trideca-1(9),2(7),3,5,10,12-hexaen-5-yl}propanamide]",55.9674
17,"N#CC(=Cc1ccc2ccccc2c1)C(=O)NC(N)=O [9-K10, {2-cyano-2-[(naphthalen-2-yl)methylidene]acetyl}urea]",87.0836
18,"Cc1cc(C(=O)CCl)c(C)n1-c1ccon1 [10-F06, 2-chloro-1-[2,5-dimethyl-1-(1,2-oxazol-3-yl)-1H-pyrrol-3-yl]ethan-1-one]",37.8726
19,"O=C(CCl)c1cc(Cl)sc1Cl [10-D16, 2-chloro-1-(2,5-dichlorothiophen-3-yl)ethan-1-one]",21.5079
20,"CC(Cl)C(=O)Nc1ccccc1C#N (stereo not shown) [6-A11, 2-chloro-N-(2-cyanophenyl)propanamide]",96.0091
21,"O=C(CCl)Nc1cc(Cl)cc(Cl)c1 [4-K09, 2-chloro-N-(3,5-dichlorophenyl)acetamide]",84.8825
22,"O=C(CCl)COc1ccc(Cl)cc1 [10-M17, 1-chloro-3-(4-chlorophenoxy)propan-2-one]",11.6891
23,"N#CC(=Cc1ccsc1)C(=O)Nc1ccccc1Cl [9-O05, N-(2-chlorophenyl)-2-cyano-3-(thiophen-3-yl)prop-2-enamide]",98.9123

row,SMILES,% of control remaining [%]
1,"COc1cc([N+](=O)[O-])ccc1NC(=O)CCl [4-O07, 2-chloro-N-(2-methoxy-4-nitrophenyl)acetamide]",100.582
2,"CC1CN(c2ccc(NC(=O)C(C#N)=Cc3ccco3)cc2)CC(C)O1 (stereo not drawn) [9-J09, 2-cyano-N-[4-(2,6-dimethylmorpholin-4-yl)phenyl]-3-(furan-2-yl)prop-2-enamide]",84.3644
3,"C=CC(=O)NCCc1csc(C)n1 [1-D13, N-[2-(2-methyl-1,3-thiazol-4-yl)ethyl]prop-2-enamide]",86.9955
4,"CN1C=C(C(F)(F)F)C=CC1=C(C#N)C(=O)Nc1ccccc1F [8-H20, 2-cyano-N-(2-fluorophenyl)-2-[1-methyl-5-(trifluoromethyl)-1,2-dihydropyridin-2-ylidene]acetamide]",66.9613
5,"CCOc1ccc(C(=O)C(C)Cl)cc1 (stereo not drawn) [10-G06, 2-chloro-1-(4-ethoxyphenyl)propan-1-one]",103.331
6,"COCC(C)n1c(C)cc(C=C(C#N)C(=O)NS(C)(=O)=O)c1C (stereo not drawn) [8-B04, 2-cyano-N-methanesulfonyl-3-[1-(1-methoxypropan-2-yl)-2,5-dimethyl-1H-pyrrol-3-yl]prop-2-enamide]",81.6451
7,"COc1ccc(C2=NN(C(=O)CCl)C(c3ccc(F)cc3)C2)cc1 (stereo not drawn) [4-M20, 2-chloro-1-[5-(4-fluorophenyl)-3-(4-methoxyphenyl)-4,5-dihydro-1H-pyrazol-1-yl]ethan-1-one]",100.927
8,"COc1cccc(NC(=O)C(C)Cl)c1 (stereo not drawn) [6-I03, 2-chloro-N-(3-methoxyphenyl)propanamide]",100.863
9,"C=CC(=O)NCC(=O)c1scc(C)c1Cl [1-D16, N-[2-(3-chloro-4-methylthiophen-2-yl)-2-oxoethyl]prop-2-enamide]",44.1609
10,"N#CC(=Cc1ccc(O)cc1)C(=O)Nc1cc(Cl)ccc1Cl [9-F03, 2-cyano-N-(2,5-dichlorophenyl)-3-(4-hydroxyphenyl)prop-2-enamide]",117.947
11,"C=CC(=O)NCCc1ccn(-c2ccc(F)cc2)n1 [2-P03, N-{2-[1-(4-fluorophenyl)-1H-pyrazol-3-yl]ethyl}prop-2-enamide]",113.818
12,"Cc1ccc(NC(=O)C(C)Cl)cc1S(=O)(=O)N1CCOCC1 (stereo not shown) [5-D22, 2-chloro-N-[4-methyl-3-(morpholine-4-sulfonyl)phenyl]propanamide]",107.429
13,"N#CC(=Cc1cccc(O)c1)C(=O)Nc1ccc(N2CCOCC2)cc1 [8-I14, 2-cyano-3-(3-hydroxyphenyl)-N-[4-(morpholin-4-yl)phenyl]prop-2-enamide]",71.0401
14,"N#Cc1ccc(N2C(=O)C=CC2=O)cc1 [10-B09, 4-(2,5-dioxo-2,5-dihydro-1H-pyrrol-1-yl)benzonitrile]",24.9367
15,"O=C(CCl)N1CC(Cc2ccc(F)cc2F)C1 [5-G20, 2-chloro-1-{3-[(2,4-difluorophenyl)methyl]azetidin-1-yl}ethan-1-one]",89.2718
16,"COc1cc(Cl)c(C)cc1NC(=O)C(C)Cl (stereo not drawn) [6-C15, 2-chloro-N-(4-chloro-2-methoxy-5-methylphenyl)propanamide]",86.6054
17,"Cc1ccccc1N1C(=O)C=CC1=O [10-J13, 1-(2-methylphenyl)-2,5-dihydro-1H-pyrrole-2,5-dione]",23.0664
18,"CC(C)Oc1ccc2[nH]cc(C(=O)CCl)c2c1 [10-E03, 2-chloro-1-[5-(propan-2-yloxy)-1H-indol-3-yl]ethan-1-one]",105.669
19,"C=CC(=O)NC1CN(S(=O)(=O)c2ccc3c(c2)OCCO3)C1 [2-E11, N-[1-(2,3-dihydro-1,4-benzodioxine-6-sulfonyl)azetidin-3-yl]prop-2-enamide]",95.7541
20,"Cc1cc(-n2c(C)cc(C(=O)CCl)c2C)no1 [10-C18, 2-chloro-1-[2,5-dimethyl-1-(5-methyl-1,2-oxazol-3-yl)-1H-pyrrol-3-yl]ethan-1-one]",106.137
21,"O=C(CCl)NC(c1ccccc1)C1CCCCC1 (stereo not drawn) [6-E12, 2-chloro-N-[cyclohexyl(phenyl)methyl]acetamide]",79.0217
22,"COc1ccc(CCN2C(=O)C=CC2=O)cc1OC [10-H07, 1-[2-(3,4-dimethoxyphenyl)ethyl]-2,5-dihydro-1H-pyrrole-2,5-dione]",98.344
23,"CCOc1ccc2nc(NC(=O)CCl)sc2c1 [4-L10, 2-chloro-N-(6-ethoxy-1,3-benzothiazol-2-yl)acetamide]",94.3714
